Screens from PubChem BioAssay.
Lassa entry inh: qHTS for Inhibitors of binding or entry into cells for Lassa Virus; Lassa virus pseudotype entry inhibition, cell reporter; Potency, µM (titrated, usually from 37.9 µM), without a hit: at the highest dose activity change, negative = inhibition, hits mostly inhibitors; 1.2% of 300,000 active; AID 540256, 2011; calls by dose curve; tested in HEK293 cells; further: potency means the concentration at half of the fitted maximal effect; nearly all actives have a fitted effect of over 50% in size
FMDV antiviral: High Throughput Screening for Foot and Mouth Disease Virus Antivirals | FMDV antiviral cell-based qHTS | Potency, µM (doses to about 57.9 µM), for inactives: at the highest dose activity change, negative = inhibition, usual class: inhibitors | 1.2% of 410,000 active; calls by dose curve; tested in HEK293T cells; further: read-out not given here; potency means the concentration at half of the fitted maximal effect; nearly all actives have a fitted effect of over 45% in size
MARV entry inh: qHTS for inhibitors of binding or entry into cells for Marburg Virus; Marburg virus pseudotyped entry inhibition, cell reporter; Potency, µM (doses to about 37.8 µM), without a hit: at the top dose activity change, negative = inhibition, most hits filed as inhibitors; 1.8% of 300,000 active; AID 540276, 2011; calls by dose curve; tested in HEK293 cells; further: potency means the concentration at half of the fitted maximal effect
HCV inhibitor: qHTS Assay for Inhibitors of Hepatitis C Virus (HCV) | Huh7.5.1 HCVcc-Cre infection, luciferase reporter, 44 h | Potency, µM (series often up to 41.8 µM), without a hit: at the highest dose activity change, negative = inhibition, hits mostly inhibitors | 3.4% of 340,000 active; active means well fitted inhibition curve with a large enough effect; inconclusive means small, poorly fitted or top-dose-only effect, or another doubt; inactive means no such curve, though single readings can be large or run the other way; further: potency means the concentration at half of the fitted maximal effect
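Infectious HCVcc-Cre (~0.5 moi) was added to cells just after compound, with cells seeded 4 h earlier at 1,000 per well. Luciferase activity after 44 h culture reported infection; substrate was incubated 15 min at room temperature before reading.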
HCMV antiviral: qHTS Assay for inhibitors of the human cytomegalovirus (HCMV); HFF cells, HCMV-luciferase reporter, 72 h; active compounds read low; activity change, negative = inhibition, % at 57.5 µM; 4.5% of 410,000 active; AID 1259415, 2018; in the data active means activity change below about -60%; inconclusive means no clear call, values can overlap the other calls; inactive means above about -39%
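Human foreskin fibroblasts infected with luciferase-reporter HCMV at MOI 1 PFU/cell, compounds at two doses. Luciferase measured 72 h post infection; normalized to buffer-only basal and Salinomycin (10uM) controls.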
An asterisk follows results filed as active; ! = a repeat was not active; [ ] = dose if it differs, or a comment. Rows were chosen to be rich in hits. Some 7.9% of all compounds tested hit in one or more screens of this group. On the % scale 0 is the no-effect control and ±100 the full control effect.

Results for Oc1ccc(C=NNC(=S)Nc2ccccc2)nc1 ?
FMDV antiviral: 42.9%; HCMV antiviral: -96.7*

Results for CC(C)(C)n1nnnc1C(c1ccccc1)N1CCN(c2ncc(C(F)(F)F)cc2Cl)CC1 (stereo not given) ?
FMDV antiviral: inconclusive; HCMV antiviral: -77.5*

How did CSc1ccc(CCNC(=O)CCc2c(C)nc3c(c(C)nn3-c3ccc(C)c(C)c3)c2C)cc1 do in these assays?
Lassa entry inh: 4.9%[46.1 µM]; FMDV antiviral: -8.6%; MARV entry inh: 6.1%[46.1 µM]; HCMV antiviral: 11.1

Results for Cc1nc(Sc2nnnn2C)c2c3c(sc2n1)CCC3 ?
Lassa entry inh: inconclusive; FMDV antiviral: inconclusive; MARV entry inh: inconclusive; HCV inhibitor: 4.2%; HCMV antiviral: -102.7*

Results for C/C(=N\NC(=O)c1ccc(N2CCCC2=O)cc1)c1ccc(O)cc1O ?
FMDV antiviral: 0.0%; HCV inhibitor: inconclusive; HCMV antiviral: 4.8

Results for COc1ccc(C(=O)N(c2ccc(OC)cc2)S(=O)(=O)c2ccc3c(c2)n(C)c(=O)n3C)cc1 ?
Lassa entry inh: inconclusive; FMDV antiviral: 3.7%; MARV entry inh: inconclusive; HCMV antiviral: -8.6

What do the screens show for `Cc1sc(NC(=O)c2ccco2)c(CN2CCN(Cc3ccccc3)CC2)c1C`?
Lassa entry inh: inconclusive; FMDV antiviral: -28.6%; MARV entry inh: 12.6µM*; HCV inhibitor: inconclusive; HCMV antiviral: 4.5

What do the screens show for `CCOc1ccc(OCc2cccc(C(=O)O)c2)cc1`?
Lassa entry inh: inconclusive; FMDV antiviral: 0.891µM*; MARV entry inh: inconclusive; HCV inhibitor: 0.1%; HCMV antiviral: 1.0

How did FC(F)(F)c1cnc(N/N=C/c2ccncc2)c(Cl)c1 do in these assays?
Lassa entry inh: 16.7%[46.1 µM]; FMDV antiviral: 19.2%; MARV entry inh: 10.3%[46.1 µM]; HCV inhibitor: 14.6%; HCMV antiviral: -3.2

What do the screens show for `COc1ccc(/C=N/NC(=O)c2ccc(CN3C(=O)c4cccc5cccc3c45)cc2)cc1O`?
Lassa entry inh: -4.0%; FMDV antiviral: -4.4%; MARV entry inh: inconclusive; HCV inhibitor: inconclusive; HCMV antiviral: -25.7

How did O=[N+]([O-])c1ccc(S(=O)(=O)c2cccc(C(F)(F)F)c2)nc1 do in these assays?
Lassa entry inh: inconclusive; FMDV antiviral: 17.8µM*; MARV entry inh: 11.2µM*; HCV inhibitor: inconclusive

What do the screens show for `CC(C)Cn1c(N)c(C(=O)COC(=O)c2cnc(Cl)c(Cl)c2)c(=O)n(C)c1=O`?
FMDV antiviral: -34.0%; HCV inhibitor: 15.8µM*; HCMV antiviral: 13.2

How did COc1ccc(-n2cc(-c3ccc(Br)cc3)[nH]c2=S)cc1 do in these assays?
FMDV antiviral: 15.8%; MARV entry inh: 2.2%[46.1 µM]; HCV inhibitor: -8.8%; HCMV antiviral: 3.7

Results for CCN(C(=O)c1cc(S(=O)(=O)N2CCc3ccccc32)cn1C)c1cccc(C)c1 ?
Lassa entry inh: inconclusive; FMDV antiviral: -5.4%; HCMV antiviral: -74.3*

What do the screens show for `N#C/C(=C/C=C/c1ccccc1)C(=O)Nc1ccccc1`?
Lassa entry inh: inconclusive; FMDV antiviral: 30.2%; MARV entry inh: 2.91µM*; HCV inhibitor: -8.7%; HCMV antiviral: 5.1

How did CC(=O)OC[C@]12CCC(C)=C[C@H]1O[C@@H]1[C@H](O)[C@@H](OC(C)=O)[C@@]2(C)[C@]12CO2 do in these assays?
FMDV antiviral: inconclusive; HCV inhibitor: inconclusive; HCMV antiviral: -76.9*

Results for COC(=O)NCC=Cc1nc(CCCO)co1 ?
MARV entry inh: -24.0%[14.2 µM]

Results for CC(=O)Nc1cc(C(=O)Nc2ccc3c(c2)N(C)C(=O)c2ccccc2S3)ccc1C ?
Lassa entry inh: -9.4%[46.1 µM]; FMDV antiviral: -20.6%; HCMV antiviral: 2.5

How did O=C1c2ccccc2C(=O)c2[nH]c(=O)[nH]c21 do in these assays?
Lassa entry inh: 10µM*; FMDV antiviral: -4.6%; MARV entry inh: inconclusive; HCV inhibitor: 6.31µM*; HCMV antiviral: -98.6*

What do the screens show for `NC(=O)C1CCN(C(=O)C2(NC(=O)Nc3cccc(F)c3)CCCCC2)CC1`?
Lassa entry inh: inconclusive; FMDV antiviral: 2.7%; MARV entry inh: -13.4%[46.1 µM]; HCV inhibitor: 11.2%; HCMV antiviral: 3.0

How did O=C(NNC(=O)c1ccccc1C(=O)O)c1ccc(O)cc1 do in these assays?
Lassa entry inh: 11.7%[46.1 µM]; FMDV antiviral: 2.1%; MARV entry inh: 1.2%; HCV inhibitor: 12.6µM*; HCMV antiviral: -31.8

Results for CCN(CC)CCOc1ccc(/C(=C(/Cl)c2ccccc2)c2ccccc2)cc1 ?
FMDV antiviral: inconclusive; HCV inhibitor: 7.94µM*; HCMV antiviral: -70.5*!

Results for CC1CN(C(C)C)C(=S)N(c2ccccc2)C1=O (stereo not given) ?
Lassa entry inh: -7.6%[46.1 µM]; FMDV antiviral: -13.1%; MARV entry inh: 23.1%[46.1 µM]; HCV inhibitor: -4.6%; HCMV antiviral: 36.0

What do the screens show for `O=C(C1CCCN(S(=O)(=O)c2cccc3nsnc23)C1)N1CCc2ccccc2C1` (stereo not given)?
Lassa entry inh: inconclusive; FMDV antiviral: 25.1µM*; MARV entry inh: -48.5%; HCV inhibitor: inconclusive; HCMV antiviral: -12.1

How did O=[N+]([O-])c1ccc(N/N=C2\CC3CC=CC23)c([N+](=O)[O-])c1 (stereo not given) do in these assays?
Lassa entry inh: -16.1%; FMDV antiviral: inconclusive; MARV entry inh: 0.5%[46.1 µM]; HCV inhibitor: 11.2µM*; HCMV antiviral: 27.0

Results for CCCCOc1ccc(S(=O)(=O)NCc2csc(C)n2)cc1 ?
Lassa entry inh: -4.5%; MARV entry inh: -27.1%; HCV inhibitor: inconclusive; HCMV antiviral: -66.6*

What do the screens show for `CC(=O)N1N=C(c2ccccc2)CC1c1cn(Cc2ccccc2)c2ccccc12` (stereo not given)?
Lassa entry inh: inconclusive; FMDV antiviral: 31.6µM*; MARV entry inh: inconclusive; HCV inhibitor: 25.1µM*; HCMV antiviral: -87.1*

What do the screens show for `COCc1cc(C)nc(SCC[N+](C)(C)CC(=O)Nc2ccccc2)c1C#N`?
Lassa entry inh: 6.3%; FMDV antiviral: -5.3%; MARV entry inh: -2.3%[46.1 µM]; HCV inhibitor: 28.2%; HCMV antiviral: -29.6

How did CS(=O)(=O)Nc1cccc(Nc2nccc3[nH]c(-c4cccc(C(F)(F)F)c4)cc23)c1 do in these assays?
HCMV antiviral: -7.4

Results for O=C(Nc1nccs1)C1(S(=O)(=O)c2ccc(Cl)cc2)CC1 ?
Lassa entry inh: 2.2%; FMDV antiviral: -8.5%; MARV entry inh: -3.5%; HCV inhibitor: -12.1%; HCMV antiviral: 13.5

Results for COc1ccc(-c2onc(C)c2C)cc1S(=O)(=O)NCC1CCN(Cc2cc(C)ccc2C)CC1 ?
Lassa entry inh: inconclusive; FMDV antiviral: 5.3%; HCMV antiviral: inconclusive
